Experiment [1] deals with Nucleoli Translocation, AR (gene 367) (UniProt P10275). In words: UPITT_HCI_U2OS_AR_TIF2_Nucleoli_Antagonist: University of Pittsburgh U2OS Androgen Receptor-Transcriptional Intermediary Factor 2 (AR-TIF2) Antagonism High Content Imaging Assay for Nucleoli Translocation (AID 2283997; active = hit-call score of the fitted dose curve at least 0.9, where 1 is the maximum). In short, it runs like this:
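Measured quantity was AR-RFP fluorescence localized to nucleoli in engineered U2OS cells also bearing TIF2-GFP, acquired on automated high-content imagers. Primary testing used 20 uM compound; actives were confirmed in triplicate wells.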

Experiment [2] shares this target. In words: UPITT_HCI_U2OS_AR_TIF2_Nucleoli_Agonist: University of Pittsburgh U2OS Androgen Receptor-Transcriptional Intermediary Factor 2 (AR-TIF2) Agonism High Content Imaging Assay for Nucleoli Translocation (AID 2283998; active = hit-call score of the fitted dose curve at least 0.9, where 1 is the maximum). In short, it runs like this: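 Nucleolar translocation of AR-RFP, with TIF2-GFP coexpressed in human osteosarcoma U2OS, imaged by high-content fluorescence. Compounds tested singly at 20 uM final, confirmed in triplicate, then titrated 0.195–50 uM final; gain-of-signal relative to DMSO.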

Experiment [3] deals with Ratio of Nucleoli Translocation and Cytoplasm, AR (gene 367) (UniProt P10275). Nature of the experiment: UPITT_HCI_U2OS_AR_TIF2_Nucleoli_Cytoplasm_Ratio_Antagonist: University of Pittsburgh U2OS Androgen Receptor-Transcriptional Intermediary Factor 2 (AR-TIF2) Antagonism High Content Imaging Assay for Ratio of Nucleoli Translocation and Cytoplasm (AID 2283999; active = hit-call score of the fitted dose curve at least 0.9, where 1 is the maximum;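 also: antagonists lower the DHT-driven ratio of nucleolar to cytoplasmic red signal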). In a few lines: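 Human osteosarcoma U2OS line, AR fused to RFP, coactivator TIF2 fused to GFP. Cpds 20 uM final, 0.2% DMSO (screen); 0.195–50 uM final, 0.5% DMSO (CRC). Endpoint: nucleoli/cytoplasm red signal ratio, DHT as baseline, loss-of-signal antagonist mode.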

Experiment [4] shares this target. In words: UPITT_HCI_U2OS_AR_TIF2_Nucleoli_Cytoplasm_Ratio_Agonist: University of Pittsburgh U2OS Androgen Receptor-Transcriptional Intermediary Factor 2 (AR-TIF2) Agonism High Content Imaging Assay for Ratio of Nucleoli Translocation and Cytoplasm (AID 2284000; active = hit-call score of the fitted dose curve at least 0.9, where 1 is the maximum;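 also: hits raise the red nucleolar to cytoplasm ratio above vehicle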). In a few lines: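 Read-out first: nucleolar-to-cytoplasm ratio of red (AR-RFP) signal, quantified by high-content imaging in U2OS cells co-expressing TIF2-GFP. Activity is scored as signal increase over DMSO. Single-point screening used 20 uM final (0.2% DMSO).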

Experiment [5] in a line: CCTE_Harrill_HTTr_Viability_MCF7: CCTE's 6-hour Cell Viability Assessment for the High-Throughput Transcriptomics (HTTr) Platform, in MCF-7 cells cultured in DMEM + 10% fetal bovine serum, Harrill Lab (AID 2284010). In a few lines: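 Cells were dosed with chemicals in an eight-point dilution series, imaged 6 hours later for propidium iodide uptake, and the endpoint was analyzed by bidirectional fitting against DMSO as negative control.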

Experiment [6] in a line: CCTE_Harrill_HTTr_CellCount_MCF7: CCTE's Cell Proliferation Assessment for the High-Throughput Transcriptomics (HTTr) Platform, Harrill Lab (AID 2284012; active = hit-call score of the fitted dose curve at least 0.9, where 1 is the maximum;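 also: count of Hoechst-stained nuclei per well by high-content imaging in MCF-7 cells; cells exposed to compound for six hours; intended direction is loss of nuclei count meaning fewer cells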). In a few lines:
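Chemicals in eight-point dilution series are added to MCF-7 cells for six hours, nuclei are stained with Hoechst and imaged, and per-well nuclei counts are fitted in both directions relative to DMSO controls.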

Experiment [7] can be described thus: CCTE_Simmons_MITO_basal_resp_rate: CCTE's HepG2 Seahorse XF Respirometric Screening Assay at Basal Respiratory State, Simmons Lab (AID 2284001). To be noted: actives raise or lower the signal. In short, it runs like this:
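HepG2 respirometry; 7-pt titration 125 nM–100 uM final; kinetic OCR at 6 min intervals for 72 min; n=3 biological, technical singles; DMSO baseline, gain or loss fit; fenpyroximate (decrease) and 2,4-DNP (increase) controls.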

The nature of experiment [8]: CCTE_Simmons_MITO_max_resp_rate: CCTE's HepG2 Seahorse XF Respirometric Screening Assay at Maximal Respiratory State [uncoupled], Simmons Lab (AID 2284002). To be noted: actives raise or lower the signal. In a few lines:
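Maximal (FCCP-uncoupled) respiration rate in HepG2, from Seahorse kinetic OCR over 72 min at 6 min cycles. Compounds at 125 nM–100 uM final, 7 points, three biological replicates; both directions fit relative to DMSO.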

Experiment [9] in a line: CCTE_Simmons_MITO_inhib_resp_rate: CCTE's HepG2 Seahorse XF Respirometric Screening Assay at Inhibited Respiratory State [full ETC block], Simmons Lab (AID 2284006). To be noted: actives raise or lower the signal. In short, it runs like this:
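Compound injected onto HepG2 cells (125 nM–100 uM final, 7 points); FCCP then rotenone/antimycin A added. Oxygen consumption read every 6 min (3 min mix, 3 min measure) for 72 min. Inhibited-state OCR fitted against DMSO.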

A short description of experiment [10]: CCTE_Simmons_MITO_viability: CellTiter-Glo Viability Assessment for CCTE's HepG2 Seahorse XF Respirometric Screening Assay [post-hoc], Simmons Lab (AID 2284007; active = hit-call score of the fitted dose curve at least 0.9, where 1 is the maximum). In short, it runs like this:
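After the Seahorse oxygen-consumption sequence (basal, FCCP, rotenone/antimycin A; 72 min total), HepG2 viability was scored as ATP content by bioluminescence. Chemicals ran at seven concentrations up to 100 uM final for 90 min.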

Experiment [11] is described as follows: CCTE_Shafer_MEA_acute_spike_number: CCTE's Neural Acute Assay for Total Number of Spikes, Shafer Lab (AID 2284008).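 As to AC50: curve fitted for decrease in spike count so AC50 reflects inhibitors.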 In a few lines:
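Total spike count from 40 min recordings before and during compound exposure (0.03-40 uM), given as per-well percent change. Cortical cultures from rat, DIV 13 or 15, 37 C; adaptive detection threshold 8x rms noise.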

A short description of experiment [12]: CCTE_Shafer_MEA_acute_firing_rate_mean: CCTE's Neural Acute Assay for Mean Firing Rate, Shafer Lab (AID 2284009).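 Also: analyzed for loss of signal so actives lower firing rate relative to DMSO.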 In a few lines:
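Percent change in well-mean firing rate was derived from extracellular spikes detected at 8x rms noise (300-5000 Hz band-pass) before and after a 40-min compound exposure. Cultures were primary rat cortical neurons, tested at 0.03-40 uM.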

Experiment [13] is described as follows: CCTE_Shafer_MEA_acute_burst_number: CCTE's Neural Acute Assay for Single-Electrode Bursts, Shafer Lab (AID 2284013). In short, it runs like this:
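Spontaneous network activity of primary rat cortical neurons was recorded extracellularly on microelectrode arrays at 37 C, with 40-min periods before and during exposure to 0.03-40 uM compound on DIV 13 or 15.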

Experiment [14] can be described thus: CCTE_Shafer_MEA_acute_burst_duration_mean: CCTE's Neural Acute Assay for Mean Burst Duration, Shafer Lab (AID 2284014).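 Also: hits are decreases in mean burst duration relative to DMSO controls.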 In a few lines:
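Read-out is the per-well percent change in mean burst duration (first to last spike within a single-electrode burst) between 40-min recordings before and after compound. Cultures were primary rat cortical neurons on MEAs, dosed at 0.03-40 uM on DIV 13 or 15.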

Experiment [15] can be described thus: CCTE_Shafer_MEA_acute_per_burst_spike_number_mean: CCTE's Neural Acute Assay for Average Number of Spikes Per Burst, Shafer Lab (AID 2284015).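 Also: hits are decreases in mean spikes per burst versus baseline.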 In short, it runs like this:
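We recorded spontaneous network firing of rat cortical neurons for 40 min before and 40 min during exposure to compound at 0.03-40 uM, at 37 C. Spikes were detected adaptively at 8x rms noise, and the change in average spikes per burst was fitted against DMSO.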

Experiment [16] in a line: CCTE_Shafer_MEA_acute_interburst_interval_mean: CCTE's Neural Acute Assay for Mean Interburst Interval, Shafer Lab (AID 2284016).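 Also: percent change of mean interburst interval versus each well's own pre-dose baseline; curves fitted for decrease in interburst interval relative to DMSO.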 In a few lines: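 MEA recording of spontaneous network bursting in primary rat cortical cultures; mean interburst interval was compared before and after a 40-min compound exposure (0.03-40 uM) and expressed as percent change, relative to DMSO.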

Experiment [17] is described as follows: CCTE_Shafer_MEA_acute_burst_percentage_mean: CCTE's Neural Acute Assay for Percentage of Spikes in a Burst, Shafer Lab (AID 2284017).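 As to AC50: curve fitted for loss of signal so potency reflects decreased burst percentage.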 In short, it runs like this:
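Compounds were tested at 0.03-40 uM on primary rat cortical neuron networks grown over microelectrodes, with at least three wells per compound. Spontaneous firing was recorded for 40 min before and 40 min after dosing, and the change in burst percentage was computed per well.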

Experiment [18] in a line: CCTE_Shafer_MEA_acute_burst_percentage_std: CCTE's Neural Acute Assay for Standard Deviation of Burst Percentage, Shafer Lab (AID 2284018).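 Also: fitted in the negative direction so actives lower burst percentage SD.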 In a few lines:
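Value is percent change from baseline in the across-electrode SD of spikes-in-bursts percentage, wells with >/= 10 active electrodes. Acute 40-min exposure to 0.03-40 uM on DIV 13 or 15 rat cortical cultures, recorded at 37 C after 40-min baseline.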

Experiment [19] can be described thus: CCTE_Shafer_MEA_acute_per_network_burst_spike_number_mean: CCTE's Neural Acute Assay for Average Number of Spikes in a Network Burst, Shafer Lab (AID 2284019). In a few lines: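 Read-out is mean spike count per network burst, taken as percent change between a 40-min pre-exposure and a 40-min post-exposure recording per well. Rat primary cortical neurons on MEAs at 37 C, DIV 13 or 15; compounds at 0.03-40 uM.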

Experiment [20] in a line: CCTE_Harrill_HTTr_Apoptosis_MCF7: CCTE's 6-hour Apoptosis Assessment for the High-Throughput Transcriptomics (HTTr) Platform, in MCF-7 cells cultured in DMEM + 10% fetal bovine serum, Harrill Lab (AID 2284011). In a few lines:
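High-content imaging of CellEvent Caspase 3/7 Green signal follows a six-hour exposure, with eight concentrations per chemical. MCF-7 cells grown in DMEM plus 10% fetal bovine serum; activity fitted in both directions against DMSO.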

Where “and” joins values, the source holds several entries; their conditions need not be identical. Identical values can stand only once. Results filed as inconclusive are left out. Some structures have more than one record in an assay (separate samples or runs), and their calls can disagree. Calls of active or inactive are those of the source. The calls were made as follows, unless noted: active = hit-call score of the fitted dose curve at least 0.9, where 1 is the maximum; inactive = score below 0.9.

Sequence of Nucleoli Translocation, AR (gene 367) (P10275 whole entry, looked up): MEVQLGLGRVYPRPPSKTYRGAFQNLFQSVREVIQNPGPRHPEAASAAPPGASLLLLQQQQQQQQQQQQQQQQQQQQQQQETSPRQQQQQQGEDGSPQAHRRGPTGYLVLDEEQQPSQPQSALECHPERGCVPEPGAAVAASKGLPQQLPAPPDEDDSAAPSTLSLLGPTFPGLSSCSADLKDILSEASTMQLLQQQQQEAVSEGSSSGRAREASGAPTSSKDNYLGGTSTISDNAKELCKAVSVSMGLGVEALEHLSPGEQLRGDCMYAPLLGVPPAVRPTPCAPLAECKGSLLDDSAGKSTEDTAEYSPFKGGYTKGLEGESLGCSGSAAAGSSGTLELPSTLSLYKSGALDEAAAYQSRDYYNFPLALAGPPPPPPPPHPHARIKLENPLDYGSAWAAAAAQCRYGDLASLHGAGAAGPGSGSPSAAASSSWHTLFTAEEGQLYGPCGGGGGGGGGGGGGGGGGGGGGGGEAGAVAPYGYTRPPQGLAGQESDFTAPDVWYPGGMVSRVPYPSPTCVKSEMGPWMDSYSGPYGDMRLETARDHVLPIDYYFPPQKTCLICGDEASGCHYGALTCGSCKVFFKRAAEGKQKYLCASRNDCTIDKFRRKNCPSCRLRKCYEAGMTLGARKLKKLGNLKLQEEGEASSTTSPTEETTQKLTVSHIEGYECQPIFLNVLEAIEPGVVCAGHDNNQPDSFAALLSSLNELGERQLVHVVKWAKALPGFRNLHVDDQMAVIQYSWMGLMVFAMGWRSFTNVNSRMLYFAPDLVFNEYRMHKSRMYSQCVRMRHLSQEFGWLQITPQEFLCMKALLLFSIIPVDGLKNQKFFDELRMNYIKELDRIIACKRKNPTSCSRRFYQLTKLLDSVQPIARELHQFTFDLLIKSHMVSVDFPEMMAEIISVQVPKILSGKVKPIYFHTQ
Sequence of Ratio of Nucleoli Translocation and Cytoplasm, AR (gene 367) (P10275 whole entry, looked up, the tested form may be a part): as the sequence (P10275 whole entry, looked up) above

Take `CCCCOC(=O)c1ccccc1C(=O)O`: the compound was called inactive in [1], in experiment [2], in experiment [3], in [4], in [5] and in experiment [6].

`CCCCOC(=O)[C@@H](C)Oc1ccc(Oc2ccc(C#N)cc2F)cc1`: the call in experiment [7], in experiment [8], in [9], in [10] and in experiment [5] was inactive.

Regarding `CC(C1CC1)C(O)(Cn1cncn1)c1ccc(Cl)cc1` (configuration not stated), the values for the AC50 in [7] and in experiment [8] were 35.3 µM (active) and 50 µM (active), respectively. Moreover, the call in experiment [9], in experiment [10], in [5] and in experiment [6] was inactive.

In the case of `CCCSP(=O)(OCC)SCCC`, the call in experiment [1], in experiment [2], in experiment [3], in experiment [4], in [9] and in experiment [10] was inactive. Besides, the result in [5] and in experiment [6] was inactive. For the same compound, the figures for the AC50 in experiment [7] and in experiment [8] were 32.8 µM (active) and 38.1 µM (active), respectively.

With `COc1ccc(C(=CC(=O)N2CCOCC2)c2ccc(Cl)cc2)cc1OC`, the results for the AC50 in experiment [1] and in [3] were 3.21 µM (active) and 2.52 µM (active), respectively. Further, the compound was classed as inactive in [2], in experiment [4], in [5] and in experiment [6].

Regarding `CCc1cccc(C)c1N(C(=O)CCl)C(C)COC` (configuration not stated), the AC50 in experiment [7] was 23.7 µM (active); in experiment [8], 39.7 µM (active); in [11], 27 µM (active); in experiment [12] it was 27 µM (active); in [13], 14.8 µM (active); in [17], 10.9 µM (active). Also, the compound was called inactive in experiment [9], in experiment [10], in experiment [5], in [6], in [14] and in experiment [15]. Besides, the compound was classed as inactive in experiment [16], in [18] and in experiment [19].

For `CNC(=O)ON=C(SC)C(=O)N(C)C`, the compound was called inactive in experiment [1], in experiment [2], in [3], in experiment [11], in [12] and in experiment [5]. The result in [20], in [6], in experiment [13], in experiment [14], in experiment [15] and in experiment [16] was inactive. Moreover, the result in experiment [17], in experiment [18] and in experiment [19] was inactive.

As for `CSC1=N[C@@](C)(c2ccccc2)C(=O)N1Nc1ccccc1`, the AC50 in experiment [7] is 50 µM (active); in [8], 41 µM (active); in experiment [11], 5.8 µM (active); in [12], 5.76 µM (active); in experiment [14] it was 32 µM (active); in experiment [15], 27.1 µM (active). In addition, the half-maximal activity concentration (AC50) in [17] was 20 µM (active) and 24.4 µM (active); in experiment [18] it was 37.7 µM (active) and 26.1 µM (active). Besides, the call in [9], in experiment [10], in [11], in experiment [12], in [5] and in [20] was inactive. Besides, the call in experiment [13], in [14], in [15], in experiment [16] and in experiment [19] was inactive.

The values above are taken from PubChem BioAssay (EPA / NIEHS).
